Abeta yeast res: A-beta toxicity reversal in yeast | Potency, µM (top dose mostly 46.1 µM), most hits filed as activators | yeast expressing A-beta42, growth rescue, OD600, 48 h; response scale: 0% DMSO, 100% iron-clioquinol control | hit rate 0.063% among 410,000; further: nearly all actives have a fitted effect of over 55% in size
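Yeast growth medium received pinned compounds, then yeast cells expressing toxic A-beta were added; plates incubated at 30 C for 48 hr. Growth read as absorbance at 600 nm, normalized to DMSO and equimolar FeCl3 plus clioquinol controls.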
TDP-43 yeast inh: rescues yeast growth from TDP-43 toxicity. AID 652104. hit rate 1.8% among 410,000. TDP-43 expressing yeast growth rescue, BacTiter-Glo, 24 h. Potency, µM (series often up to 46.1 µM), hits mostly activators; further: nearly all actives have a fitted effect of over 50% in size
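Yeast cells expressing TDP-43 under galactose induction are exposed to compounds for 24 hr at 30 deg C. BacTiter-Glo luminescence measures growth, so protective compounds score as activators.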
FUS yeast rescue: FUS proteinopathy suppression in yeast; Potency, µM (top dose mostly 76.6 µM), actives largely listed as activators; hit rate 0.24% among 390,000; S. cerevisiae FUS-expressing, growth rescue, OD600, 24 h; further: nearly all actives have a fitted effect of over 55% in size
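Restored growth of FUS-toxic S. cerevisiae, read as 600 nm absorbance after 24 h at 30C in galactose medium (starting OD 0.005). Controls CP55940 and DMSO.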
aSyn yeast inh: rescues yeast growth from alpha-synuclein toxicity; Yeast expressing alpha-synuclein, growth rescue, BacTiter-Glo, 24 h; hit rate 0.14% among 370,000; Potency, µM (top dose mostly 46.1 µM), most hits filed as activators; AID 652106; further: nearly all actives have a fitted effect of over 65% in size
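Galactose-induced alpha-syn yeast (OD600=0.02, raffinose-pregrown) + pinned cpd, 24 hr, 30 deg C; growth by BacTiter-Glo luminescence. Growth restoration scores as activation.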
Numbers stand for hits; . = inactive; ? = inconclusive; / = no result shown; [ ] = another dose, or the depositor's remark. Most compounds without a hit are left out; they make up all but 2.1% or so of the library. The call rests on the fitted dose curve; in most records, active means well fitted curve in the direction sought with a large enough effect; inconclusive means small, poorly fitted or top-dose-only effect, or another doubt; inactive means no such curve, though single readings can be large; an effect the other way counts as inactive or inconclusive.

SMILES | Abeta yeast res | TDP-43 yeast inh | FUS yeast rescue | aSyn yeast inh
CCCC1(c2ccccc2)NC(=O)N(CC(=O)c2[nH]c(C)c(C(=O)OCC)c2C)C1=O (configuration not stated) | . | . | 22µM | .
Cc1cc(C)nc(Nc2ccc(C)c([N+](=O)[O-])c2)n1 | . | 20µM | . | .
CCOC(=O)NC(=O)CSc1nc(-c2ccc(C)c(C)c2)cn1-c1ccccc1 | . | 35.5µM | . | .
Cc1ccc2c(C)c(C(=O)N3CCC(O)(c4ccccc4)CC3)oc2c1C | . | 22µM | . | .
CCOC(=O)C1CCCc2c1[nH]c1ccc(Cl)cc21 (configuration not stated) | ? | 13µM | . | .
O=C(CSc1nc2ccccc2nc1Cc1ccc(Cl)cc1)N1CCN(c2ccccc2)CC1 | . | . | . | /
COC(=O)c1ccc(COc2nc(C)cc(C)c2C#N)o1 | . | . | . | .
COc1cc(NC(=O)CSc2nc(-c3ccc(C(C)C)cc3)no2)cc(OC)c1 | . | . | . | /
Cc1ccc2nc(SCC(=O)Nc3cccnc3Cl)[nH]c2c1 | . | . | / | .
O=C(COc1ccccc1)OCC(=O)c1ccc(O)cc1O | 13µM | . | . | .
CC12CN3CC(C)(CN(C1)C3c1ccc(OCc3ccccc3)cc1)C2=O (configuration not stated) | . | 20µM | . | /
COc1ccc(C)cc1NC(=O)COCc1cc(-c2ccc(F)cc2)on1 | . | 35.5µM | ? | /
Cc1nnc(SCc2ccc(C(=O)Nc3cc(Cl)ccc3C)cc2)s1 | . | 10µM | . | .
CC(C)(C)OC(=O)C1[C@H](O)C=CC[C@H]1S(=O)c1ccccc1 (some centres not stated) | / | / | . | /
O=C(CSc1nnc(SCc2cccc3ccccc23)s1)c1ccc(F)cc1 | / | / | . | /
Cc1cccc(N/C=C/c2onc(C)c2[N+](=O)[O-])c1 | . | . | . | .
COC(=O)C1=C(C(=O)OC)SC(=C2C(=S)C(C)(C)N(C(=O)C3CC3)c3ccccc32)S1 | . | 2.2µM | . | .
Cc1ccc(CN2C(=O)c3ccccc3Sc3ccc(C(=O)NCc4ccco4)cc32)cc1 | . | . | 10µM | /
COc1cccc(C2CC(c3cccc(Br)c3)n3ncnc3N2)c1 (configuration not stated) | . | 20µM | . | .
Cc1ccc(S(=O)(=O)N2CCN(Cc3cccc(F)c3)CC2)cc1 | . | . | . | .
COc1ccc(-c2cc3ccc(O)c(CN4CCCC4)c3oc2=O)cc1OC | . | . | . | /
CC(C)c1nc2sc3c(=S)nc[nH]c3c2c2c1CCC2 | . | 16µM | . | .
O=C(COc1ccc(Cl)cc1)NCC(c1ccco1)S(=O)(=O)c1ccccc1 (configuration not stated) | . | . | . | /
Cc1cc(/C=N/NC(N)=S)c(C)n1-c1cccc(Cl)c1 | 10µM | .[0.397 µM] | . | .
Nc1ncnc2c1ncn2C1O[C@H](CO)[C@@H](O)[C@@H]1O (some centres not stated) | . | . | . | .
SMILES | Abeta yeast res | TDP-43 yeast inh | FUS yeast rescue | aSyn yeast inh
O=C(NCCc1ccccc1)c1nn(-c2ccccc2Cl)nc1CO | . | 35µM | . | /
COCCNc1nc(-c2cc(-c3ccccc3)on2)cc(C(C)C)n1 | . | 16µM | . | .
CCOC(=O)c1c(CSc2ccc(C)cc2)oc2ccc(O)cc12 | . | 22µM | . | .
Cc1cc(C(=O)N2CCN(Cc3ccccc3)CC2)ccc1[N+](=O)[O-] | . | . | . | .
C[C@@H]1CCN(C2CC2)S(=O)(=O)c2ccc(N3CCC[C@H]3CO)cc2O1 | / | / | . | /
COc1ccc(C(=O)OCc2c(-c3cccc(OC)c3)ncc3ccccc23)cc1 | . | . | . | .
Cc1cc(N2CCCCC2)n2ncc(-c3ccc(Cl)cc3)c2n1 | . | 14.1µM | 11.2µM | .
Cc1ccc(S(=O)(=O)N2CCCN(c3nc(-c4cccs4)nc4ccccc34)CC2)cc1 | / | / | / | .
CCc1ccc(N=c2c([N+](=O)[O-])nn(-c3ccccc3)n2O)cc1 | ? | 12.6µM | . | .
O=[N+]([O-])c1ccc2c(c1)C=C/C2=C/c1ccccc1 | / | / | / | .
C#CCNC(=O)C[C@H]1C[C@@]2(C(=O)OC)C(=C[C@H](C(C)(C)C)O[C@@H]2C)N(Cc2ccco2)C1=O | / | / | . | /
COc1ccc([C@H]2CC(=O)C=C(c3cccc(OC)c3)C2)cc1 | . | 11µM | . | .
Cc1ccc(C)c(N2CCN(C(=O)Cn3c(-c4cccs4)cc4ccccc43)CC2)c1 | . | . | . | /
CCOC(=O)[C@]12CCCCC/C=C\1N(CCc1ccc(Cl)cc1)C(=O)[C@H]2CC(=O)N1CCN(C(=O)c2ccco2)CC1 | / | / | . | /
O=C(ON=C1CCN(S(=O)(=O)c2ccccc2)CC1)c1cccc(Cl)c1 | . | ? | . | .
CCOC(=O)c1cc2c(C)n(-c3ccc(C)cc3)c(C)c2ccc1=O | . | 20µM | . | .
CCN(CC)c1ccc(C(=C2C=CC(=[N+](CC)CC)C=C2)c2ccc(S(=O)(=O)O)cc2S(=O)(=O)[O-])cc1 | . | . | 32µM | .
COc1ccc(C2C(C(=O)Nc3cc(OC)c(OC)c(OC)c3)CCC(=O)N2c2ccc(OC)cc2)cc1 (configuration not stated) | / | / | . | /
O=C(OCc1cn(Cc2ccc(C(F)(F)F)cc2)nn1)N1CCCC1 | / | / | . | /
COC(=O)c1ccc(S(=O)(=O)N2CCC(NC(=O)COc3ccc(F)cc3)CC2)cc1 | / | / | . | /
COc1ccc(-c2cc(-c3nnc(SCC(=O)Nc4ccc(OCc5ccccc5)cc4)n3N)[nH]n2)cc1 | / | / | . | /
COc1cc(CNC(=O)c2cc(-c3cc(F)ccc3OC(C)C)n[nH]2)cc(OC)c1 | . | ? | . | .
COc1ccc(Br)cc1/C=C/C(=O)Nc1ccc(C)cc1 | . | 15.8µM | . | .
COC(=O)c1ccccc1NC(=O)C1CCCN(C(=O)c2cnn(-c3ccc(F)cc3)c2-n2cccc2)C1 (configuration not stated) | . | 35µM | . | .
Cc1ccc(F)cc1C(=O)N1CCCC(c2cc(C(=O)Nc3ccccc3Cl)no2)C1 (configuration not stated) | . | 35µM | ? | .
SMILES | Abeta yeast res | TDP-43 yeast inh | FUS yeast rescue | aSyn yeast inh
C#Cc1ccc(NC(=O)C2(C)CCN2C(=O)C/C=C/c2ccccc2)cc1 (configuration not stated) | . | 25µM | . | .
CCOC(=O)C1CCN(C(c2cccnc2)c2c(NC(=O)c3ccco3)sc(C)c2C)CC1 (configuration not stated) | . | 14.1µM | / | .
CSc1ccc(/C=C/C(=O)c2ccc(O)cc2)cc1 | ? | 14.1µM | . | .
O=C(Nc1ccc(Br)cc1Cl)c1ccc(OCC2CCCO2)cc1 (configuration not stated) | . | 18µM | . | .
O=C(NCc1ccccc1Br)C1CCCN(C(=O)N2CCOc3ccccc32)C1 (configuration not stated) | . | . | . | /
CCOC(=O)CNC(c1ccccc1)c1cc(Br)ccc1NC(=O)CCN1CCOCC1 (configuration not stated) | . | 22.4µM | . | .
O=C(NC(=S)Nc1ccccc1Br)C1CCCC1 | ? | 15.8µM | . | .
Clc1cccc(CSc2ncn(-c3ccccc3)n2)c1 | . | 13µM | . | .
